Measurements from PubChem BioAssay (NCATS).
Inconclusive results are not listed. Active and inactive are the calls of the source. The call rests on the fitted dose curve; in most records, active means well fitted curve in the direction sought with a large enough effect; inconclusive means small, poorly fitted or top-dose-only effect, or another doubt; inactive means no such curve, though single readings can be large; an effect the other way counts as inactive or inconclusive.

Assays:
[1] = molecular target: Protein phosphatase 1D (Homo sapiens) (UniProt O15297); experiment: RapidFire Mass Spectrometry qHTS Assay for Modulators of WT P53-Induced Phosphatase 1 (WIP1) (AID 1347424); conditions: WIP1 dephosphorylation of phosphopeptide, RapidFire MS; series mostly up to 63 µM;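 further: amount of dephosphorylated VEPPL-S-QETFS peptide product formed by WIP1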
Sequence of Protein phosphatase 1D (Homo sapiens) (O15297 whole entry, looked up): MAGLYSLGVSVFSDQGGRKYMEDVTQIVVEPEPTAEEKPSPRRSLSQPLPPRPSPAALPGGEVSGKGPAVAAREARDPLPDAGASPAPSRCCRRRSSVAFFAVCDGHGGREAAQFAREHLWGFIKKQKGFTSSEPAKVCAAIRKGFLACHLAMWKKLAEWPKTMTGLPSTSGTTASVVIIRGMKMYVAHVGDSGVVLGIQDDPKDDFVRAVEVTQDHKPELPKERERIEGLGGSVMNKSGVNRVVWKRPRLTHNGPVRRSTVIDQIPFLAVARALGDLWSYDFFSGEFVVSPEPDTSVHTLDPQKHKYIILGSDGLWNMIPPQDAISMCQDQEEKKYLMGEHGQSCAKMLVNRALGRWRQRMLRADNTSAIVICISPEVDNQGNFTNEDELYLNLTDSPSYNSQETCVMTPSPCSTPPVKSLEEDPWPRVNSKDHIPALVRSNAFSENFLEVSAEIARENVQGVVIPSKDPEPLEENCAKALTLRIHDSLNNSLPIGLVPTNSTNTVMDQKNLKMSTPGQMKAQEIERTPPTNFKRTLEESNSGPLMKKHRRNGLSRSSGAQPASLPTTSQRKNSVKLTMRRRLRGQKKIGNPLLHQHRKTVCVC
Method in brief: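 WIP1 (10 nM final) was preincubated 1 h at room temperature with compounds in Tris-HCl pH 7.5, 30 mM MgCl2, TCEP, EGTA, BSA; 2 uM VEPPL-pS-QETFS phosphopeptide was added for 5 min, quenched with formic acid, and dephosphorylated product quantified by RapidFire MS.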

[2] = molecular target: Protein phosphatase 1D (Homo sapiens) (UniProt O15297); experiment: Rhodamine-PBP qHTS Assay for Modulators of WT P53-Induced Phosphatase 1 (WIP1) (AID 1347425); conditions: recombinant WIP1, Rhodamine-PBP phosphate fluorescence, real-time; series mostly up to 57.5 µM
Method in brief: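 The read-out is the change in Rhodamine-PBP fluorescence (f1 - f0, ex 525/em 598 nm) as Pi is released, read each minute for 11 min. Final reaction: 5 nM WIP1, 10 uM phosphopeptide VEPPL-pS-QETFS, 10 uM Rh-PBP, 50 mM Tris-HCl pH 7.5, 30 mM MgCl2. Compound was preincubated with enzyme for 1 hour at room temperature.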

[3] = Primary qHTS for inhibitors of La Crosse Virus (LACV) - induced cell death in SH-SY5Y cells (AID 1508616); conditions: SH-SY5Y LACV cytopathicity rescue, ATP luminescence, 6 d; series mostly up to 4.29 µM;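 further: top concentration of the series differs between compounds; higher means more rescue of cells from virus-induced death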
Method in brief: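 Luminescent ATP readout (ATPLite 1step, 5 min room temperature) measured rescue from LACV-induced death after 6 days of infection at 0.01 MOI; normalized to infected DMSO wells and uninfected DMSO wells.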

[4] = molecular target: Calcium and integrin-binding protein 1 (Homo sapiens) (UniProt Q99828); experiment: Primary qHTS for Identification of Calcium Integrin Binding Protein 1 (CIB1) Competitor (AID 1508620); conditions: CIB1-GST / FITC-alphaIIb peptide fluorescence polarization; series mostly up to 114 µM;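 further: GST tagged CIB1 binding a fluorescein labelled alphaIIb integrin peptide tracer; top concentration of the series differs between compounds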
Sequence of Calcium and integrin-binding protein 1 (Homo sapiens) (Q99828 whole entry, looked up): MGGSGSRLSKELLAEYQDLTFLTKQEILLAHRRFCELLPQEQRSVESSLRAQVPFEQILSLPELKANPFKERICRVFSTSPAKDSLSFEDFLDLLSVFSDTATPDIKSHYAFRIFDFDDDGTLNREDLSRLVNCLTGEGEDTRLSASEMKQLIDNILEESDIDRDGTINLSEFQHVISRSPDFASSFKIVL
Method in brief: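 Fluorescence polarization competition: CIB1-GST (1 uM final) preincubated with compound 15 min at room temperature, then FITC-labeled alphaIIb peptide (100 nM final) added for another 15 min. Polarization read at Ex 480/Em 540.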

Measured: Potency

COc1cc(NS(=O)(=O)c2ccc(N)cc2)ncn1
inactive: all assays above

O=C(Oc1cccc2cccnc12)c1ccccc1
inactive: [1] | [2] | [4]

COc1ccc(CN(CCN(C)C)c2ncccn2)cc1
inactive: all assays above

CCCCNc1ccc(C(=O)OCCOCCOCCOCCOCCOCCOCCOCCOCCOC)cc1
inactive: all assays above

CCCCCCCCCCCCCC(=O)OC(C)C
inactive: all assays above

O=C(CCCN1CC=C(n2c(=O)[nH]c3ccccc32)CC1)c1ccc(F)cc1
inactive: all assays above

CC(C)Nc1cccnc1N1CCN(C(=O)c2cc3cc(NS(C)(=O)=O)ccc3[nH]2)CC1
inactive: all assays above

CCCCC(CC)COC(=O)c1ccc(N(C)C)cc1 (stereo not drawn)
inactive: all assays above

CC1CCc2c(N3CCC(O)CC3)c(F)cc3c(=O)c(C(=O)O)cn1c23 (stereo not drawn)
inactive: [1] | [2] | [4]

CN1CCC[C@@H]1CCO[C@](C)(c1ccccc1)c1ccc(Cl)cc1
inactive: [1] | [2] | [4]

O=C(NC1CCN(CCc2c[nH]c3ccccc23)CC1)c1ccccc1
inactive: all assays above

Cn1c(=O)c2[nH]c(Br)nc2n(C)c1=O
inactive: all assays above

CN(C)CCOC(=O)C(c1ccccc1)C1(O)CCCC1 (stereo not drawn)
inactive: all assays above

CC(=O)Oc1ccc(C)cc1
inactive: all assays above
